This is an account of results in PubChem BioAssay (EPA / NIEHS).

Experiment [1] is described as follows: CCTE_Shafer_MEA_dev_network_spike_peak: CCTE's Neural Network Formation Assay for Mean Number of Electrodes in Network Spike, Shafer Lab (AID 2284049).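 For AC50: fitted for loss of signal meaning fewer electrodes in network spikes than DMSO.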 An outline of the steps:
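Continuous 12-day exposure of rat cortical cultures, starting at plating, on MEA plates. Endpoint: electrodes participating in network-spike peaks, AUC across DIV 5–12, DMSO as negative control.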

Experiment [2] concerns DIO2 (gene 1734). Nature of the experiment: CCTE_GLTED_hDIO2: CCTE's human Deiodinase 2 (DIO2) Inhibition Assay, Great Lakes Toxicology and Ecology Division (GLTED) Lab (AID 2284050; active = hit-call score of the fitted dose curve at least 0.9, where 1 is the maximum). The method in brief:
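Cell-free human DIO2 incubated 3 h with chemical; liberated iodide quantified by Sandell-Kolthoff absorbance. Triplicate plates; loss of signal fitted vs DMSO.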

The nature of experiment [3]: CCTE_Shafer_MEA_dev_spike_duration_mean: CCTE's Neural Network Formation Assay for Mean Spike Duration, Shafer Lab (AID 2284051).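 For AC50: potency for a decrease in mean network spike duration versus DMSO.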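 Note: mean network spike duration pooled as area under curve over DIV 5 to 12 recordings.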 An outline of the steps:
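With DMSO as baseline, loss of mean network spike duration was scored from extracellular recordings of rat cortical neurons on MEA plates. Exposure spanned plating to DIV 12; the four recording days were collapsed into one AUC value.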

Experiment [4] is described as follows: CCTE_Shafer_MEA_dev_network_spike_duration_std: CCTE's Neural Network Formation Assay for Standard Deviation of Network Spike Duration, Shafer Lab (AID 2284052).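 Note: area under curve of spike duration SD across recording days 5 to 12; hits are decreases in network spike duration SD versus DMSO vehicle.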 The method in brief:
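Developing networks of rat cortical neurons were exposed over twelve days in vitro on 48-well MEA plates. Trapezoidal AUC of recordings (DIV 5–12) was analysed for signal loss relative to DMSO vehicle.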

Experiment [5] is described as follows: CCTE_Shafer_MEA_dev_per_network_spike_spike_number_mean: CCTE's Neural Network Formation Assay for Mean Number of Spikes in a Network Spike, Shafer Lab (AID 2284053).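 For AC50: fitted as decrease in spikes per network spike relative to DMSO.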 An outline of the steps:
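First, rat cortical cells (1.5 x 10^5/well) were seeded onto MEA wells; second, dosing began at plating and was refreshed on DIV 5 and 9; finally, network-spike spike counts across DIV 5–12 were summarized as AUC.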

Experiment [6] is described as follows: CCTE_Shafer_MEA_dev_per_network_spike_spike_percent: CCTE's Neural Network Formation Assay for Percent of Spikes in a Network Spike, Shafer Lab (AID 2284054). An outline of the steps:
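Primary rat cortical neurons on 16-electrode MEA wells (PEI-coated, laminin at plating), exposed from day 0 with renewal at DIV 5 and 9; spikes within 0.05 s of network-spike peaks over total spikes, AUC across days 5, 7, 9, 12.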

Experiment [7] deals with DIO3 (gene 1735). Kind of experiment: CCTE_GLTED_hDIO3: CCTE's human Deiodinase 3 (DIO3) Inhibition Assay, Great Lakes Toxicology and Ecology Division (GLTED) Lab (AID 2284055; active = hit-call score of the fitted dose curve at least 0.9, where 1 is the maximum;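 for AC50: potency is for inhibition seen as loss of released iodide signal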). The method in brief: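 Human DIO3 from an adenovirus expression system is incubated 3 h with test chemical. Released iodide is quantified by Sandell-Kolthoff absorbance, in triplicate plates. Loss of signal is fitted relative to DMSO.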

Experiment [8] is described as follows: CCTE_Shafer_MEA_dev_LDH: CCTE's Lactate Dehydrogenase Assay for Cytotoxicity in the Neural Network Formation Assay, Shafer Lab (AID 2284068; active = hit-call score of the fitted dose curve at least 0.9, where 1 is the maximum;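 note: exposure for twelve days from plating with re-dosing on DIV 5 and 9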). An outline of the steps: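 Developing rat cortical networks on MEA plates are exposed to compound for 12 days from plating. LDH activity is measured spectrophotometrically, with DMSO as baseline.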
Experiment [9] in a line: CCTE_Shafer_MEA_dev_AB: CCTE's Alamar Blue Assay for Cytotoxicity in the Neural Network Formation Assay, Shafer Lab (AID 2284083; active = hit-call score of the fitted dose curve at least 0.9, where 1 is the maximum;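 note: resazurin reduction fluorescence as viability of cultured neurons; twelve days of exposure from plating with re-dosing on DIV 5 and 9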). An outline of the steps:
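Cytotoxicity companion to the developmental MEA: primary rat cortical neurons, 12-day exposure starting day 0, compound refreshed DIV 5 and 9; resazurin fluorescence, fitted against DMSO vehicle.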
For orientation: Alamar Blue is a resazurin reagent that responds to reducing activity.

Experiment [10] in a line: CCTE_Shafer_MEA_dev_mutual_information_norm: CCTE's Neural Network Formation Assay for Mutual Information Normalization, Shafer Lab (AID 2284091).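 For AC50: mutual information between electrodes summarised as area under curve across four recording days; potency is for a decrease in mutual information relative to DMSO.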 The method in brief: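 Rat cortical cultures, 48-well MEA, continuous exposure DIV 0–12 with full media/compound change DIV 5 and 9. Readout: inter-electrode mutual information, AxIS adaptive spike detection; AUC across DIV 5/7/9/12 recordings; DMSO baseline, negative fitting direction.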

Experiment [11] is described as follows: CCTE_Shafer_MEA_dev_correlation_coefficient_mean: CCTE's Neural Network Formation Assay for Mean Correlation Coefficient, Shafer Lab (AID 2284093).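 For AC50: well mean pairwise spike train correlation integrated as AUC over recording days 5 to 12; potency fitted for loss of correlation relative to DMSO vehicle wells.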 The method in brief:
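Extracellular firing from rat cortical networks on 48-well MEAs, DMSO-referenced, negative fitting direction. Compound present from plating to DIV12; mean pairwise correlation per well integrated over DIV5–12 recordings by trapezoidal AUC.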

The nature of experiment [12]: CCTE_Mundy_HCI_Cortical_Synap_Neur_Matur_NeuriteSpotCountPerNeuriteLength: CCTE's Synaptogenesis and Neurite Maturation Assay in rat cortical cells for Neurite Spot Count per Neurite Length, Mundy Lab (AID 2284210). The method in brief: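 Rat primary cortical cultures, glia arrested with AraC at DIV 5, were dosed with media change at DIV 7 and fixed at DIV 12. Synaptophysin puncta per MAP2-labelled neurite length were quantified by high-content imaging versus DMSO.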

Experiment [13] in a line: CCTE_Shafer_MEA_acute_AB: CCTE's Alamar Blue Assay for Cytotoxicity in the Neural Acute Assay, Shafer Lab (AID 2284069; active = hit-call score of the fitted dose curve at least 0.9, where 1 is the maximum;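 note: active compounds lower the viability signal compared with DMSO wells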). The method in brief: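 Cytotoxicity endpoint for acute MEA exposures of primary rat cortical neurons on day 13 or 15. Resazurin reduction is read fluorescently at 544/590 nm, with DMSO as the negative-control baseline.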
Experiment [14] can be described thus: UKN2_HCS_IMR90_neural_migration: University of Konstanz (UKN) Leist Lab Neural Crest Cell Migration Assay in human induced IMR90 Pluripotent Stem Cells (UKN2) (AID 2284204). Particulars: actives raise or lower the signal. An outline of the steps:
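iPSC-derived IMR90 neural crest cells on PLO/laminin/fibronectin were seeded around silicone stoppers; after stopper removal, migration in N2-S medium with EGF and FGF ran 24 h before 24 h chemical exposure. Calcein-AM/Hoechst high-content imaging; bidirectional fit versus DMSO.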

A short description of experiment [15]: IUF_NPC1b_proliferation_BrdU_72hr: Leibniz Research Institute for Environmental Medicine (IUF) 72-hour Neural Progenitor Cell Bromodeoxyuridine (BrdU) Proliferation Assay (NPC1b) (AID 2284207). The method in brief: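 hNPC spheres (primary, GW 16-19 fetal cortex), single sphere/well, EGF+FGF medium; 72 h compound, no renewal; BrdU pulse last 16 h; luminescent ELISA; activity vs DMSO baseline; growth-factor withdrawal as positive control.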

A short description of experiment [16]: IUF_NPC1a_proliferation_area_72hr: Leibniz Research Institute for Environmental Medicine (IUF) 72-hour Neural Progenitor Cell Proliferation Area Assay (NPC1a) (AID 2284208). The method in brief:
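Proliferation read as increase in sphere area by phase-contrast imaging over 72 h continuous compound exposure (no renewal) of hNPC spheres grown with EGF/FGF at 37C, 5% CO2. Growth-factor withdrawal served as positive control; DMSO as baseline.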

Experiment [17] can be described thus: IUF_NPC1_viability_72hr: Viability Assessment at 72 hours in the Leibniz Research Institute for Environmental Medicine (IUF) Neural Progenitor Cell Proliferation Assay (NPC1) (AID 2284209). An outline of the steps:
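Single spheres (0.25-0.35 mm) of human fetal cortex-derived neural progenitor cells were grown in proliferation medium with EGF and FGF at 37C and 5% CO2. They were exposed for 72 h without renewal, and viability was read by alamar blue resorufin fluorescence.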

Molecules are shown by their SMILES. Where “and” joins values, the source holds several entries; their conditions need not be identical. Identical values can stand only once. Records with an inconclusive call do not appear. Some compounds were tested as several samples or in several runs, with calls that do not always agree. Calls of active or inactive are those of the source. Rule for the calls, unless noted: active = hit-call score of the fitted dose curve at least 0.9, where 1 is the maximum; inactive = score below 0.9.

Take `CN(C)[C@@H]1C(=O)C(C(N)=O)=C(O)[C@@]2(O)C(=O)C3=C(O)c4c(O)cccc4[C@@](C)(O)[C@H]3C[C@@H]12`: the compound was classed as inactive in experiment [1], in experiment [2], in [3], in experiment [4], in [5] and in [6]. Also, the outcome in [8], in experiment [9], in experiment [10], in experiment [11] and in experiment [12] was inactive. Further, in experiment [7], the AC50 was 79.8 µM (active).

For the compound `CC(C)(OOC(C)(C)c1ccccc1)c1ccccc1`, the compound was classed as inactive in [13].

In the case of `Clc1ccc(C(c2ccc(Cl)cc2)C(Cl)Cl)cc1`, the AC50 in experiment [1] was 4.03 µM (active); in experiment [3], 3.39 µM (active); in [4], 3.21 µM (active); in experiment [5], 4.95 µM (active); in experiment [6], 3.97 µM (active); in [8], 5.96 µM (active). Besides, the half-maximal activity concentration (AC50) in [9] was 5.14 µM (active); in [10], 2.01 µM (active); in experiment [11] it was 3.89 µM (active). For the same compound, the compound was called inactive in experiment [13].

Turning to `CCNS(=O)(=O)C(F)(F)C(F)(F)C(F)(F)C(F)(F)C(F)(F)C(F)(F)C(F)(F)C(F)(F)F`, the AC50 is 5.46 µM (active) and 1.92 µM (active) in [1]; 100 µM (active) in [2]; 15 µM (active) and 4.81 µM (active) in experiment [3]; 4.54 µM (active) and 2.66 µM (active) in experiment [5]; 6.71 µM (active) and 4.93 µM (active) in [6]; 8.58 µM (active) and 4.41 µM (active) in experiment [8]. Moreover, the AC50 is 15 µM (active) and 7.67 µM (active) in [9]; 2.98 µM (active) and 2.72 µM (active) in experiment [10]; 2.98 µM (active) and 4.98 µM (active) in experiment [11]. The compound was called inactive in experiment [4] and in experiment [7].

As to `O=Cc1ccco1`, in [13], the compound was classed as inactive.

Consider `COC(=O)Nc1nc2ccccc2[nH]1`, for which the AC50 is 12.5 µM (active) in experiment [1]; 12.5 µM (active) in [3]; 12.5 µM (active) in experiment [5]; 5.94 µM (active) in [6]; 12.5 µM (active) in [8]; 7.64 µM (active) in [9]. Also, the AC50 is 5.19 µM (active) in experiment [10], 5.11 µM (active) in [11] and 18.4 µM (active) in [15]. The compound was classed as inactive in experiment [4], in experiment [13], in [14], in experiment [16], in experiment [17] and in experiment [12].

On to `CNC(=O)Oc1cccc2c1OC(C)(C)C2`, for which the AC50 was 10 µM (active) and 49.6 µM (active) in [1]; 10 µM (active) and 49.6 µM (active) in [3]; 49.6 µM (active) in experiment [5]; 49.6 µM (active) in [8]; 49.6 µM (active) in [9]. Moreover, the outcome in experiment [4], in experiment [5], in experiment [6], in experiment [8], in experiment [9] and in experiment [10] was inactive. Moreover, the call in [11], in experiment [14], in [15], in experiment [16], in experiment [17] and in experiment [12] was inactive.

With `CCC(C)c1ccc(O)cc1` (centres undefined), the call in experiment [13] was inactive.

Take `CCCCCCCCn1sccc1=O`: the AC50 in experiment [2] was 8.47 µM (active); in experiment [7], 17.5 µM (active). For the same compound, the result in experiment [13] was inactive.

On to `Cc1ccc(N)c(N)c1`, for which the compound was called inactive in experiment [13].

With `c1ccc(N=Nc2ccccc2)cc1`, in [13], the outcome was inactive.

Turning to `O=C(N[C@H](c1ccccc1)[C@@H]1CN2CCC1CC2)c1c(Cl)ccc(C(F)(F)F)c1Cl`, the call in experiment [13] was inactive.

Consider `O=P(OCCCl)(OCCCl)OCCCl`, for which the compound was classed as inactive in experiment [1], in experiment [3], in experiment [4], in [5], in experiment [6] and in [13]. For the same compound, the compound was classed as inactive in experiment [9], in experiment [10], in [11], in experiment [15], in experiment [16] and in experiment [17].

`CC(C)(O)c1cnn2c(-c3ccc(F)c(-c4c(F)cccc4C#N)c3)cnc2n1`: the AC50 in experiment [1] is 1.98 µM (active); in experiment [3], 1.98 µM (active); in experiment [6], 10 µM (active); in experiment [10], 0.191 µM (active). The compound was classed as inactive in experiment [4], in experiment [5], in experiment [13], in [9] and in experiment [11].

On to `OCCOCCO`, for which the compound was called inactive in [1], in [3], in [4], in experiment [5], in experiment [6] and in [10]. Also, the compound was classed as inactive in [11], in experiment [15], in experiment [16], in [17] and in [12].

`[O-][Cl+]O`: the call in [1], in experiment [3], in experiment [4], in [5], in [6] and in experiment [8] was inactive. Also, the call in experiment [9], in experiment [10], in [11], in experiment [16], in experiment [17] and in [12] was inactive. Also, the AC50 in experiment [15] is 2.18 µM (active).

Take `[Cl-].[Cl-].[Hg+2]`: the AC50 in experiment [1] is 0.641 µM (active); in experiment [3] it was 0.64 µM (active); in [4], 0.382 µM (active); in experiment [5], 0.894 µM (active); in experiment [6], 0.423 µM (active); in [8] it was 0.929 µM (active). Moreover, the AC50 was 32.6 µM (active) in experiment [13], 0.559 µM (active) in experiment [9] and 0.66 µM (active) in experiment [11]. Further, in experiment [10], the outcome was inactive.

Consider `Cc1cc(N=Nc2ccccc2C)ccc1N`, for which the call in experiment [13] was inactive.

On to `C1=Cc2cccc3cccc1c23`, for which the result in [1], in experiment [3], in experiment [4], in experiment [5], in experiment [6] and in experiment [8] was inactive. Moreover, the call in [9], in experiment [10] and in [11] was inactive.

The AC50 is the concentration at which the activity in the assay is half-maximal.
